# Reference: the supplement of paper PMC10338343
# ± gives the standard deviation. Whole data set: some 8,200 sequences, median “pre-steady-state target cleavage rate” near 0.024, cut for the highest 2% near 1.3. Shown is part of a subset that was picked to be rich in the highest values.
# Test system: MIWI (PIWIL1) piRISC loaded with L1MC piRNA (30 nt)
# Assay: pre-steady-state target cleavage rate (min^-1); MIWI and MILI are mouse PIWI proteins and EfPiwi is from a freshwater sponge; tags in brackets are library labels; higher = faster piRNA-guided slicing of the target
# Details: guide: L1MC piRNA 5'p-UAACUAAAUACUAUGCAAGCUGUAGGUCCU
# In short: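 Sequencing of uncleaved targets, normalised to depth and to weakly complementary targets, was the readout of this Cleave-'n-Seq assay. A transcribed, DNA-blocked target RNA library (0.1 nM) was mixed with 1 nM active affinity-purified piRISC carrying one synthetic guide, with or without 500 nM GTSF1 partner protein, in HEPES–potassium acetate buffer at 33 °C for 0–8 or 0–960 min. Three trials were pooled, k3 was capped at 0.0001 min^-1, and a burst-and-steady-state fit gave the pre-steady-state cleavage rate.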
# [1] = auxiliary factor: 500 nM mouse GTSF1
# [2] = auxiliary factor: none (no GTSF1)
Sequence,pre-steady-state target cleavage rate [1],pre-steady-state target cleavage rate [2]
UCCUGCUACAGCUUGGUUAGUAUUUACAAA,0.0104 ± 0.0047,–
AGGACCUACAGCUUGCAUAGAUAUUUAGUUA,0.143 ± 0.048,–
UGGCCUACAGCUUGCAUAGUAUUUAGUUA,1.46 ± 0.076,0.0761 ± 0.014
UCGACCAACAGCAUGCAUAGUAUUUAGUUA,1.33 ± 0.037,0.033 ± 0.0067
UCCUGCUACAGCUUGCAUAGUAAUUUCAAA,0.278 ± 0.074,–
UGGACCUACAGCAAGCAUAGUAUUUAGUAA,0.898 ± 0.11,0.0053 ± 0.0019
UGGAGGUACAGCUUGCAUAGUAUUUUCAAA,0.0674 ± 0.014,0.00316 ± 0.0017
UGGACGUACAGCUUGCAUAGUAUUAAGUUA,0.721 ± 0.069,0.0383 ± 0.0073
UCCUCCUACAGCUUGCAUACUAUUUACUUA,0.197 ± 0.023,0.018 ± 0.0033
UCCUGGAUCACGUUGCAUAGUAUUUAGUAA,0.0198 ± 0.0044,–
UCCUGGUACAGCUUGCAUAGUAAAAAGUAA,0.109 ± 0.031,–
UCCUGCUACAGCUAGCAUAGAAUUUAGUUA,0.528 ± 0.048,0.0108 ± 0.0032
UCCUCCUACAGCUUGCAUAGUAAUUAGAUA,0.297 ± 0.047,0.00556 ± 0.0028
UGGACCUACAGCUUGCAUAGUAUUUCGUUA,0.411 ± 0.054,0.0397 ± 0.0067
UGGACCUACAGGUUGCAUAGUAUAUAGUUA,0.549 ± 0.056,0.0198 ± 0.0053
UCGUGCUACAGCUUGCAUAGUAUUUAGUUA,1.38 ± 0.059,0.0704 ± 0.012
UCGACCUACAGCAAGCAUAGUAUUUAGAAA,0.349 ± 0.041,–
UCCUCGUACAGCUUGCAUAGUAUUUAGUUA,1.46 ± 0.043,0.0602 ± 0.01
UGGACCUGCAGCUUGCAUAGUAUUUAGUUA,1.57 ± 0.099,0.0683 ± 0.013
AGGACCUUCAGCUUGCAUAGUAUAUAGUUA,0.827 ± 0.057,0.0427 ± 0.009
UGGCCCUACAGCUUGCAUAGUAUUUAGUUA,1.39 ± 0.11,0.0833 ± 0.015
UCCUGGAUGUCCUUGCAUAGUAUAUUAGUUA,0.025 ± 0.0089,–
AGGACCUACAGCUUGCAUAGUUAAUUCAAA,0.786 ± 0.23,–
UCCUCCUACAGCUUGCAAAGUAUUUACAAA,0.267 ± 0.036,0.00344 ± 0.0031
UGGUGCUACAGCUUGCAUAGUAUUUAGUUA,0.988 ± 0.079,0.0764 ± 0.017
UCCUCGAUCAGCUUGCAUAGUAUUUAGUUA,1.58 ± 0.056,0.0718 ± 0.013
UGGACCUACAGCUUCGAUAGUAUUUAGUAA,0.307 ± 0.04,–

Sequence,pre-steady-state target cleavage rate [1],pre-steady-state target cleavage rate [2]
UGGACCUACAGCUUGCAUAGUAUUUAGUUG [g2:g29:cont:t1G],0.456 ± 0.037,0.0555 ± 0.01
UCCACCUAGUGCUUGCAUAGUAUUUUCAAA,0.0568 ± 0.012,–
UCGACCUUGAGCUUGCAUAGUAUUUAGUUA,0.789 ± 0.057,0.0478 ± 0.0086
AGGACCUACUGCUUGCAAAGUAUUUAGUUA,1.11 ± 0.057,0.0455 ± 0.0095
UCCUGGAUCAGCUUGCUUAGUAUUUAGAAA,0.116 ± 0.021,0.00482 ± 0.0028
UCCACGAACAGCUUGCAUAGUAUUUAGAAA,0.328 ± 0.039,0.00702 ± 0.0022
UCCUGGUACUGCAUGCAUAGUAUUUAGUUA,0.556 ± 0.045,0.00786 ± 0.0024
AGGACCUACAACUUGCAUAGUAUUUAGUUA,1.08 ± 0.031,0.0712 ± 0.011
UCCUGGAACAGCUUCCAUAGUAUUAAGUUA,0.0095 ± 0.0047,–
UCCUGGAUCAGCUUGCAUAGUAAUUAGAUA,0.216 ± 0.036,0.0126 ± 0.0029
UCCUCCUACAGCAUGGAUAGUAUUUAGUUA,1.38 ± 0.067,0.0219 ± 0.0037
UCCACCUACACCAUGCAUAGUAUUUAGUUA,0.719 ± 0.036,0.0161 ± 0.003
UCCUCCUUCAGCUUGCUUAGUAUUUAGUUA,1.31 ± 0.054,0.0243 ± 0.0053
UCGUCCUACAGCUUGCAUAGUAUUUAGAAA,0.469 ± 0.042,0.00751 ± 0.0029
UCCACCUACAGCUUACAUAGUAUUUAGUUA,0.753 ± 0.034,0.0222 ± 0.0039
UCCUGGUACAGCUUGACAUAGUAUUUAGUUA,0.271 ± 0.027,–
AUGGACCUACAGCUUGCAUAGUAUUUAGUUA,1.34 ± 0.088,0.0872 ± 0.018
UCCUGGAUGUCGAACGUAAGUAUUUAGUAUA,< 0.0001,–
AGGAACCUACAGCUUGCAUAGUAUUUAGUUA,1.23 ± 0.059,0.0809 ± 0.014
UCGACCUACAGCAUUGCAUAGUAUUUAGUUA,1.19 ± 0.082,0.0581 ± 0.012
AGGACCUACAGCUAGCAUAGUAUUUACAAA,0.474 ± 0.071,–
AGGACGAACAGCUUGCAUAGUAUUUAGUUA,1.27 ± 0.045,0.084 ± 0.016
UCGACCUACAGCUUGCAUAGUAUUUAGUUA [g2:g28:cont:t1A],1.56 ± 0.056,0.0936 ± 0.017
UCGUGCUACAGCUUGCAUAGUAUUUAGUAA,0.926 ± 0.053,0.0286 ± 0.0054
UGGAGCUACAGCUUCCAUAGUAUUUAGUUA,0.275 ± 0.047,0.00584 ± 0.0013
UCGACCUAGAGCUUGCAUAGUAUUUAGAAA,0.441 ± 0.048,0.00689 ± 0.0021
AGGACCAUACAGCUUGCAUAGUAUUUAGUUA,1.06 ± 0.051,0.0829 ± 0.013

Sequence,pre-steady-state target cleavage rate [1],pre-steady-state target cleavage rate [2]
UCCUGGUACAGCUUGCAUAGUAUUUAGUUA [g2:g24:cont:t1A],0.82 ± 0.041,0.0692 ± 0.013
UCCACCAACAGCAUGCAUAGUAUUUAGUUA,0.943 ± 0.032,0.0211 ± 0.0046
UCCUGGAUGUCGAACGUAACUAUUUACUUA,< 0.0001,–
UCCACCUACAGCUUGCAAUCUAUUUAGUUA,0.194 ± 0.018,–
UCCUCCUACAGCUUGCAUAGUAUUUAGUUU [g2:g26:cont:t1U],1.29 ± 0.04,0.0826 ± 0.02
AGGACCUACAGCUUGAUAGUAUUUAGUUA,1.21 ± 0.082,0.0133 ± 0.0041
UGGACCUCCAGCUUGCAUAGUAUUUAGUUA,1.39 ± 0.054,0.08 ± 0.014
AGGACCUACAGCUUGCAUAGUUUUUAGAUA,0.259 ± 0.034,0.0189 ± 0.0055
UCCACCUACUGCUUGCAUACUAUUUAGUUA,0.297 ± 0.026,0.0231 ± 0.0039
UCCACCUAGAGCUUGCAUAGUAUUUAGAUA,0.178 ± 0.032,0.00955 ± 0.0025
UCCUGGAUGUCGAACCAUUGUAUAUAGUUA,< 0.0001,–
AGGACCUAACAGCUUGCAUAGUAUUUAGUUA,1.1 ± 0.059,0.0788 ± 0.016
UCGACCUACAGCUUGCAUAGAUUUUAGUAA,0.124 ± 0.023,–
UCGACCUACAGCUUGCAUAGUAUUUAGUUU [g2:g28:cont:t1U],1.75 ± 0.067,0.158 ± 0.033
UCCUGCUACAGCUUGCAUAGUUAUUACAAA,0.0101 ± 0.0052,–
UCCUGCUACAGCUUGCAUAGUAUUUAGUUG [g2:g25:cont:t1G],0.229 ± 0.019,0.0367 ± 0.0072
AGGUCGUACAGCUUGCAUAGUAUUUAGUUA,1.44 ± 0.065,0.0817 ± 0.012
UGGACCUUCAGCUUGCAUAGUAUUUAGUUA,1.45 ± 0.067,0.069 ± 0.011
UCCUGGAUGAGCUUGCAUAGUAUUAUGAAA,0.0112 ± 0.0054,–
UCCACCUACAGCUUGGAUAGUAUUUAGUAA,0.747 ± 0.054,0.0244 ± 0.0052
UCCUGGUACAGCUUGCAUAGUUUUUAGAUA,0.136 ± 0.043,0.00988 ± 0.0027
UCCUGGAACUCCUUGCAUAGUAUUUAGUUA,0.46 ± 0.048,0.00821 ± 0.0033
AGGACCUUCAGCUUGCAUAGUAUUUAGUUA,1.32 ± 0.056,0.0842 ± 0.013
UCCUGCUACAGCUCUGCAUAGUAUUUAGUUA,0.851 ± 0.058,0.0138 ± 0.003
UCCUGGAUGAGCAUGGAUAGUAUUUAGUUA,0.475 ± 0.042,0.0081 ± 0.0031
UGGACCUACAGCAAGCAUAGUAUUUAGAAA,0.271 ± 0.031,–
